This assay deals with Solute carrier family 2, facilitated glucose transporter member 1 (Homo sapiens) (UniProt P11166). Description: ST_JUDE_LEISH: Cytotoxicity at 2uM final concentration against transgenic Leishmania Mexicana promastigotes LmGLUT1 that are glucose transport deficient and complemented with the human glucose transporter GLUT1. Activity is measured by DNA content using SYBR green in vitro. The format is functional.
Chain of Solute carrier family 2, facilitated glucose transporter member 1 (Homo sapiens) (P11166 whole entry): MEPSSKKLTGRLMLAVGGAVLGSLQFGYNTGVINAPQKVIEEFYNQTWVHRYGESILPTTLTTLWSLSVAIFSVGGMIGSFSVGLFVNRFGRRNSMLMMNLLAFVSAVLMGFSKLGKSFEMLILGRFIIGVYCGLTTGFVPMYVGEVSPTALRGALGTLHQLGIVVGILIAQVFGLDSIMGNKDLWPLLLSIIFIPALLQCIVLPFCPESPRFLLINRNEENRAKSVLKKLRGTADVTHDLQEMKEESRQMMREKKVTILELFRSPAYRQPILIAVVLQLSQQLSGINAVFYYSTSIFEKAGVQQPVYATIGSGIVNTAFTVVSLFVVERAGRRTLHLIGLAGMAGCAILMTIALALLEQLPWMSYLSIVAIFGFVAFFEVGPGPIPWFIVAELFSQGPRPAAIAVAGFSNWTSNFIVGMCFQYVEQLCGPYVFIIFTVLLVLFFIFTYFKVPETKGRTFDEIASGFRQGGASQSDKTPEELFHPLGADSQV
For `Cc1[nH]c(C)c(C(F)(F)F)c(=O)c1-c1ccc(Oc2ccc(OC(F)(F)F)cc2)cc1`, the inhibition is 2.24%.
For the compound `O=C(/C=C/c1ccc(Cl)c(Cl)c1)NCCCCCN1CCC(NC(=S)Nc2ccc(F)cc2F)CC1`, the inhibition came to 16.5%.
Under `Nc1c2c(nc3ccc(NC(=O)CCCc4ccccc4)cc13)CCCC2` stands 1.07%.
As for `Nc1nc(N)c2cc(NS(=O)(=O)c3ccc(-c4ccccc4)cc3)ccc2n1`, the inhibition stood at 4.33%.
With `CCNc1cc(C(=O)N[C@@H](Cc2ccccc2)[C@H](O)CNC(C)(C)Cc2cccc(Cl)c2)cc(N2CCCCS2(=O)=O)c1`, the inhibition is 5.21%.
Regarding `CCNc1cc(C(=O)N[C@@H](Cc2ccccc2)[C@H](O)CNC(C)(C)Cc2ccccc2)cc(N2CCCC2=O)c1`, the inhibition amounted to 3.58%.
Take `O=C(CCc1c[nH]cn1)Nc1ccc(-c2ccc(-c3nc4ccccc4[nH]3)cc2)cc1`: the inhibition worked out at 19.3%.
As to `CN(C)CCCNc1ncnc2c1[nH]c1ccc(F)cc12`, the inhibition is 7.06%.
For `CC1CN(Cc2cccc(-c3ccc(-c4nc5ccccc5[nH]4)cc3)c2)CC(C)O1` (stereo not given), the inhibition turned out to be 3.06%.
With `CN(Cc1cccc(F)c1)C1CCCN(c2cc(NC(=O)c3ccccc3)ccn2)C1` (stereo not given), the inhibition came to 4.12%.
With `COC(=O)C(=C(C)C)N1C(=O)[C@@H](NC(=O)OCc2ccccc2)[C@H]1SS[C@@H]1[C@H](NC(=O)OCc2ccccc2)C(=O)N1C(C(=O)OC)=C(C)C`, the inhibition was -2.06%.
On to `CC(=O)Nc1cccc(C(=O)Nc2cccc(-c3ccc(-c4nc5cccc(C)c5[nH]4)cc3)c2)c1`, for which the inhibition is 0.33%.
Consider `Cc1nnnn1-c1ccc(C(=O)N2CCC3(CC2)CN(Cc2ccc(Cl)c(Cl)c2)C(=O)O3)cc1`, for which the inhibition amounted to 8.95%.
Under `COc1cccc(CN2CCCN(Cc3cccc(NC(=O)c4cc5ccccc5s4)c3)CC2)c1` stands 3.41%; under `CC(=O)Nc1ncc(C(=O)Nc2cccc(-c3ccc(-c4nc5cc(F)ccc5[nH]4)cc3)c2)s1`, 4.02%.
`CN(C)CCOc1cc(NC(=O)Nc2ccc(Cl)cc2C(F)(F)F)ccc1I`: the inhibition stood at 3.57%.
In the case of `CCc1ccccc1N=C1c2c(cccc2[N+](=O)[O-])C(=O)C1C(C)=O` (stereo not given), the inhibition was -1.62%.
For the compound `O=C(O)C[C@H](NC(=O)[C@@H]1CCCN1C(=O)c1cccc(-c2ccc(Cl)c(Cl)c2)c1)C(=O)O`, the inhibition was found to be 1.31%.
Under `O=C(/C=C/c1ccc(Cl)c(Cl)c1)NCCCCCN1CCCN(C(=O)Nc2cccc(F)c2)CC1` stands 0.1%; under `Clc1cccc(C=NNc2nc(=Nc3ccccc3)[nH]c(=Nc3ccccc3)[nH]2)c1`, 8.44%; under `O=C(/C=N/O)Nc1ccccc1[N+](=O)[O-]`, -1.31%.
As to `CCNc1cc(C)nc(Nc2ccc(NC(=O)c3ccco3)cc2)n1`, the inhibition is 4.54%.
In the case of `Cc1ccccc1CN1CCCN(Cc2ccc(C(=O)Nc3ccc(C(C)(C)C)cc3)cc2)CC1`, the inhibition was 6.33%.
For `O=S(=O)(Nc1ccc2nccc(N3CCNCC3)c2c1)c1ccc2oc3ccccc3c2c1`, the inhibition stood at 4.08%.
Under `CC(C)(CNCc1ccc(Cl)c(Cl)c1)c1nc(-c2ccc(Cl)c(O)c2)c(-c2ccncc2)[nH]1` stands 0.8%; under `CCOCCCn1c(=N)c(C(=O)NCc2ccc(F)cc2)cc2c(=O)n3cccc(C)c3nc21`, 4.22%.
Turning to `Clc1ccc(Nc2nc3ccc(Cl)cc3nc2Nc2ccc(Cl)cc2)cc1`, the inhibition is 7.56%.
As to `Cc1nc(-c2cccc(C(=O)NC3CCC(CCN4CCc5ccc(-c6cccnc6)cc5CC4)CC3)c2)no1` (stereo not given), the inhibition came to 11.5%.
Consider `FC(F)(F)c1ccc2[nH]c(-c3cccc(-c4ccc(CNCCc5ccncc5)cc4)c3)nc2c1`, for which the inhibition amounted to 1.9%.
Regarding `COc1cc(F)c2ncc(C#N)c(CCN3CCC(NCc4ccc5c(c4)OCCO5)CC3)c2c1`, the inhibition is 91.3%.
`CCN1CCN(CCCNc2c3ccc(Cl)cc3nc3ccc(O)cc23)CC1`: the inhibition was 0.03%.
As for `Cc1ccccc1CN1CCCN(Cc2ccc(C(=O)Nc3ccc(Cl)cc3)cc2)CC1`, the inhibition stood at 7.5%.
To `O=C(/C=C/c1ccc(Cl)c(Cl)c1)N1CCC(CNCc2cccc3cc[nH]c23)CC1` belongs 1.64%.
Regarding `O=C(Nc1cccnc1)c1cn(-c2ccccc2)nc1-c1cccs1`, the inhibition turned out to be 3.18%.
For the compound `CN1CCCC(CN2CCN(Cc3ccc(-c4ccc(-c5nc6cc(F)ccc6[nH]5)cc4)cc3)CC2)C1` (stereo not given), the inhibition amounted to 2.18%.
With `O=C(NCCCN1CCN(c2cccc(Cl)c2)CC1)c1ccc(-c2nc3cc(Cl)c(Cl)cc3[nH]2)c(F)c1`, the inhibition was determined as 3.57%.
Consider `Cc1ccc2nc(N/C(N)=N/C(=O)NC3CCCCC3)nc(C)c2c1`, for which the inhibition worked out at 3.24%.
As for `O=C(Nc1ccc2c(c1)OCO2)c1cc(-c2cccnc2)nc2ccc(Cl)cc12`, the inhibition was found to be 3.49%.
On to `COc1cc(CNc2ncc(-c3ccsc3)c(-c3nccs3)n2)cc(OC)c1`, for which the inhibition stood at 1.79%.
For `CCOC(=O)c1[nH]c2ccc(F)cc2c1NC(=O)CN1CCN(c2cccc(C(F)(F)F)c2)CC1`, the inhibition is 0.03%.

The values are drawn from ChEMBL document CHEMBL3433997, “St. Jude Leishmania screening dataset” (2016).
